Laboratory results taken from PubChem BioAssay AID1645860 (Buhrlage Lab, Dana-Farber Cancer Institute and Novartis …, 2021).
The whole screen tested about 47,000 compounds, of which about 2,500 (5.3%) were called active. This excerpt belongs to a sample that is enriched for actives. Unmarked numbers belong to inactive results. No stated cut-off is given here; in the data, active means inhibition above about 30%; inactive means the rest. *1 amine or outer side, *2 acyl side, *3 side chain or, on linkers, in order; H or OH if unused. Where a SMILES comes first, the peptide text is derived from it. [ ]: non-standard residue; d: D form. ξ: configuration not given here. ξβ3hGly(undecyl) = CCCCCCCCCCCC(CC(=O)[*:2])N[*:1]

The molecules below were run against Ubiquitin carboxyl-terminal hydrolase 30 (Homo sapiens) (UniProt Q70CQ3) (assay: blocks human USP30 ubiquitin-rhodamine cleavage (AID 1645860)). Details: purified USP30, Ub-rhodamine cleavage fluorescence; at 25 µM; stronger effect = higher value.
Chain of Ubiquitin carboxyl-terminal hydrolase 30 (Homo sapiens) (Q70CQ3 whole entry, looked up): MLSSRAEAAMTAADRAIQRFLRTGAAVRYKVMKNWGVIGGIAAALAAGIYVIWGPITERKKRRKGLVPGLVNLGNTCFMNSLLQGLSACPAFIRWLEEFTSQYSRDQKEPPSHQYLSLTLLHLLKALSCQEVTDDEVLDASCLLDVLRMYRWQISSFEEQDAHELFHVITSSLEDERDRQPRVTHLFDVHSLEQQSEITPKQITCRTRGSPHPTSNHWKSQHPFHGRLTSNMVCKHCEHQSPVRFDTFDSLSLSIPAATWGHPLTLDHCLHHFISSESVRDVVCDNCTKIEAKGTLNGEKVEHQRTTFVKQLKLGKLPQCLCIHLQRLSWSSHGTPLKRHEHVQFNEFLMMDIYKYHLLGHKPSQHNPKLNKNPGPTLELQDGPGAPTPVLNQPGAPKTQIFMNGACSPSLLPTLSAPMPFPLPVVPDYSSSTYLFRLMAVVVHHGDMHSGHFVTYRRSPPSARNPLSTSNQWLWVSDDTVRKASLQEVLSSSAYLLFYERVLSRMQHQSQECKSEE

Row | SMILES | inhibition
1 | CCc1nnc(NC(=O)c2cc(-c3ccc(C)c(C)c3O)n[nH]2)s1 | 17.9%
2 | C[C@]12C(=O)N(C3CC3)CC(=O)N1CC(c1ccccc1Cl)c1c2[nH]c2ccccc12 (some centres undefined) | 21.3%
3 | Cn1ccc(-c2cc(C(=O)NC3CC3)c3ccccn23)n1 | -423%
4 | CCN1C(=O)CCc2cc(NC(=O)Cc3ccc(OC)c(Cl)c3)ccc21 | -7.67%
5 | CCCCCCCCCCCC1CC(=O)NC(CC(N)=O)C(=O)NC(Cc2ccc(O)cc2)C(=O)NC(CC(N)=O)C(=O)NC(CCC(N)=O)C(=O)N2CCCC2C(=O)NC(CC(N)=O)C(=O)NC(CO)C(=O)N1 (stereo not drawn) (cyclo([ξβ3hGly(undecyl)]NYNQPNS); configuration not given here) | -32.4%
6 | Cc1noc(C)c1CSc1ccccc1C(=O)N(C)Cc1ccc2c(c1)OCO2 | 25.1%
7 | O=C(CSc1ncnc2c1nnn2-c1ccc(F)cc1)N1CCc2ccccc21 | 3.49%
8 | COc1ccc(C2(C(=O)Nc3cccnc3)CCOCC2)cc1 | -2.08%
9 | O=C(NC1CCCC1)c1csc(C(=O)N2CCCC2)n1 | 3.97%
10 | Cc1c(Cl)cccc1NC(=O)CCn1cnc2ccccc2c1=O | 74% (active)
11 | COc1ccc(-c2ocnc2C(=O)NCc2ccc(OC)c(OC)c2)cc1 | -6.37%
12 | Cc1cccc(NC(=O)Nc2ccc3c(c2)N(S(=O)(=O)c2ccccc2)CC3)c1C | 30.5% (active)
13 | CC1=C(c2ccc(C)cc2)S(=O)(=O)NC1=NCc1cccc(Br)c1 | 3.77%
14 | Cc1ccc(Nc2nc(O)c(CC(=O)Nc3ccc(C(C)C)cc3)s2)cc1C | 0.202%
15 | COC(=O)c1ccc(C2c3[nH]c4ccccc4c3C[C@H]3C(=O)N(CC4CCCO4)CC(=O)N23)cc1 (some centres undefined) | -26.4%
16 | COc1ccc(NC(=O)CS(=O)(=O)c2cn(CC(=O)N3CCCC3)c3ccccc23)cc1 | 30.4% (active)
17 | CNC(=O)Nc1ccc(C2(C(=O)NC3CCCC3)CCC2)cc1 | -19.9%
18 | O=C(Nc1ccccc1)c1ccc2c(c1)OCCCO2 | 3.42%
19 | Cc1ccc(Nc2nc(C(=O)NCCN3CCCCC3C)cc3occc23)cc1Cl (centres undefined) | -102%
20 | O=C(Cn1cnc2c(sc3ccccc32)c1=O)Nc1ccc2c(c1)OCCO2 | -498%
21 | Cc1ccc(C)c(N2C(=O)CN(S(C)(=O)=O)CC2(C)C(=O)NCc2ccccc2)c1 (centres undefined) | -0.764%
22 | CC(CCc1ccccc1)NC(=O)/C=C/c1cccc([N+](=O)[O-])c1 (centres undefined) | 34.1% (active)

Row | SMILES | inhibition
23 | CC(NC(=O)c1ccc(S(=O)(=O)Nc2ccccc2)cc1)c1ccc(S(N)(=O)=O)cc1 (centres undefined) | 11.3%
24 | Cc1cccc(-c2nnc(-c3cccc(S(=O)(=O)N4CCCC4)c3)o2)c1 | 10.5%
25 | COc1ccc(-c2noc(C3(c4ccccc4)CCOCC3)n2)cc1 | 32.8% (active)
26 | CCc1ccc(-n2nnc(C(=O)Nc3nnc(CC)s3)c2C)cc1 | 30.5% (active)
27 | CCC(=O)Nc1ccc2c(c1)nc(CCN1CCN(c3ccccn3)CC1)n2C | -16.8%
28 | Cc1cc(Nc2ncc(C)s2)cc(C2CCCN2c2ncccn2)n1 (centres undefined) | -49.2%
29 | COCCN1C(=O)Cc2c(C)nc(C3(C)CCCN(c4cc(C)ncn4)C3)nc21 (centres undefined) | -104%
30 | COCCNc1nn2c(-c3ccc4ccccc4c3)cnc2s1 | 30.2% (active)
31 | Cc1c(C)n2c(SCC(=O)N(C)c3ccccc3)nnc2[nH]c1=O | 6.75%
32 | O=C(CN1C(=O)c2cccnc2Sc2ccccc21)Nc1ccc(F)cc1F | -96.8%
33 | O=C1Nc2cc(C(=O)N3CCC4(CC3)OCCO4)ccc2N2C(=O)CCC12 (centres undefined) | 1.12%
34 | CCOc1ccc(CC(=O)N2CCN(c3ccc(OC)nn3)CC2)cc1 | -11.9%
35 | Cc1ccc(Cc2nc(CC(=O)Nc3ccc(F)cc3F)n[nH]2)cc1 | -1.22%
36 | CCc1nnc(NC(=O)C2CCN(C(=O)c3ccc(F)cc3)CC2)s1 | -0.015%
37 | COc1cccc(NC(=O)Nc2nccn(-c3ccccc3)c2=O)c1 | 39.1% (active)
38 | COc1cc(Cn2cnc3c([nH]c4ccc(Br)cc43)c2=O)cc(OC)c1 | 57.3% (active)
39 | CCN1Cc2c(C(=O)NCCC(C)C)ncn2-c2ccccc2S1(=O)=O | -4.42%
40 | COCCn1cnc2nnc3ccc(C(=O)NC(C)C)cc3c21 | -9.87%
41 | Cc1ccc(N(C)C(=O)CCn2cnc3ccccc3c2=O)cc1 | -5.01%
42 | O=c1ccc(-c2nc(-c3cnccn3)no2)cn1Cc1cccc(Br)c1 | -4.12%
43 | Cc1nn(-c2ccc(F)cc2F)c2c1C(C(=O)c1cc3ccccc3o1)CC(=O)N2 (centres undefined) | 33.3% (active)
44 | CC(C)C(=O)N1CCN(C(=O)Cc2ccccc2)CC2(CC(=O)N(C)C2)C1 (centres undefined) | 17%
